# Results: PubChem BioAssay (NCATS)
# Records with an inconclusive call do not appear. A number with no mark means an inactive call. Calls of active or inactive are those of the source. Unless noted, calls follow the shape of the dose curve; as a rule, active = well fitted inhibition curve with a large enough effect; inconclusive = small, poorly fitted or top-dose-only effect; inactive = no such curve, though single readings can be large or run the other way.
# Target: 3',5'-cyclic-AMP phosphodiesterase 4B (Homo sapiens) (UniProt Q07343)
# Test: qHTS Assay for Inhibitors of PDE-IV (AID 607; active = well fitted activation curve with a large enough effect in the main read-out, with a control signal flat, not every such curve was filed as active; also: % of control where 0% means no effect)
# Details: HEK293 ACTOne CNG channel cells, membrane potential fluorescence; series mostly up to 22.9 µM; activation (PDE inhibition): at the top concentration
# Summary of the method: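 ACTOne HEK293 cells carry a modified cAMP-gated CNG channel and express endogenous PDE4; plated 1000 cells/well, compounds up to 22.9 uM final. Membrane-potential dye fluorescence (ex 535/em 590) was read; parental cells received 10 uM forskolin + 100 uM RO 20-1724.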
# Chain of 3',5'-cyclic-AMP phosphodiesterase 4B (Homo sapiens) (Q07343 whole entry, looked up): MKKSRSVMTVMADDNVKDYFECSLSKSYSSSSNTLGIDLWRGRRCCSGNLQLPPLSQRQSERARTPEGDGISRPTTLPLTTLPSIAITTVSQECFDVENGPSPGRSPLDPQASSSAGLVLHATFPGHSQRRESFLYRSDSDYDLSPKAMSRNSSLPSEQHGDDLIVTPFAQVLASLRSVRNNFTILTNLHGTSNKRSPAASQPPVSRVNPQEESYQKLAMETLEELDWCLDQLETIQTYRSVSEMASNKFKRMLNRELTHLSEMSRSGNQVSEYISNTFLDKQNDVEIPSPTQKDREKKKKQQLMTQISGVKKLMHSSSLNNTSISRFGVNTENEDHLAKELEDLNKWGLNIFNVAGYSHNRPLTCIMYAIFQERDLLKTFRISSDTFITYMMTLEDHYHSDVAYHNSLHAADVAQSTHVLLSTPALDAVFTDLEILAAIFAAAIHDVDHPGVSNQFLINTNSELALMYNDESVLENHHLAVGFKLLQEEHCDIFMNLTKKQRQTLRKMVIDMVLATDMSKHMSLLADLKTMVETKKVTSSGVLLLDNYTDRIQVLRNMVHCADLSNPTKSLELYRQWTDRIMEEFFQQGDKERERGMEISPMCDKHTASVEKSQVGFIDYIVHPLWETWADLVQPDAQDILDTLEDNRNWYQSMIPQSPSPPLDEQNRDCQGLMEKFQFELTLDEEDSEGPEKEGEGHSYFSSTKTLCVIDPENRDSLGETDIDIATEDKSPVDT
Structure (SMILES),activation (PDE inhibition),outcome
Cn1c([N+](=O)[O-])cnc1COC(N)=O,-1.11%,
CC[N+](CC)(CC(=O)Nc1c(C)cccc1C)Cc1ccccc1,-1.17%,
NC(N)=NS(=O)(=O)c1ccc(N)cc1,-4.09%,
Cc1c(NC(C)C)c(=O)n(-c2ccccc2)n1C,10.4%,
CN1C(C)(C)CCCC1(C)C,,inactive
NS(=O)(=O)c1ccc(C(=O)O)cc1,8.57%,
CC[N+](C)(CC)CCOC(=O)C1c2ccccc2Oc2ccccc21,4.24%,
C[N+](C)(C)CC[N+]1(C)Cc2c(Cl)c(Cl)c(Cl)c(Cl)c2C1,1.91%,
C[C@@H]1CCC[C@H](C)N1,2.33%,
O=C(O)c1ccccc1OP(=O)(O)O,0.934%,
COc1ccc2cc(CCC(C)=O)ccc2c1,-0.94%,
Cn1c(=O)c2c(ncn2CCO)n(C)c1=O,-7.73%,
CCc1cccc(CC)c1NC(=O)CN(CC(=O)O)CC(=O)O,3.9%,
Cc1cc(NC(=O)C2=C(O)c3ccccc3S(=O)(=O)N2C)no1,3.18%,
O=C(Cn1ccnc1[N+](=O)[O-])NCCO,-0.632%,
CC(=O)SC[C@@H](Cc1ccccc1)C(=O)NCC(=O)OCc1ccccc1,-17.4%,
NC(=O)CC[C@@H](N)C(=O)O,-10.1%,
O=C(O)c1ccccc1C(=O)Nc1ccc(S(=O)(=O)Nc2nccs2)cc1,-10.6%,
CC(=O)N[C@@H](CC(C)C)C(=O)O,-7.28%,

# Target: Cytochrome P450 2C9 (Homo sapiens) (UniProt P11712)
# Test: qHTS Assay for Inhibitors and Substrates of Cytochrome P450 2C9 (AID 883); also: nearly all actives have a fitted effect of over 60% in size; also: potency is read from the fitted curve at half-maximal effect; as to activity change, negative = inhibition: % is scaled to controls: 0 for no effect and ±100 for the full control effect
# Details: recombinant CYP2C9, luciferin-H luminescence, 60 min; series mostly up to 25.6 µM; activity change, negative = inhibition: at the top concentration
# Description: NIH Molecular Libraries Screening Centers Network [MLSCN] NIH Chemical Genomics Center [NCGC] MLSCN Grant: None NCGC Assay Overview: The P450 gene superfamily is involved in the metabolism and clearance of xenobiotics. This assay used human CYP2C9 to measure the hydroxylation of deoxyluciferin (Luciferin-H; P450 Glo-Buffer) to luciferin. The luciferin is then measured by luminescence after the addition of a luciferase detection reagent. Luciferin-H concentration in the assay was equal to its Michaelis constant KM for CYP2C9. Inhibitors and some substrates limit the production of luciferin, and decrease measured luminescence.
# NCGC Assay Protocol Summary: Two uL of enzyme and substrate mix (final concentrations: 10nM CYP2C9, 100uM Luciferin-H, 25mM KPO4) were dispensed into a white, solid bottom 1536-well microtiter plate. 23nL of compound was transferred by a pin tool. The plate was incubated at 37C for 10 min. Two uL of an NADPH regeneration solution (Promega supplied reagent) was dispensed and the reaction was allowed to continue for 60 min at 37C. Then the reaction was stopped by reconstituted P450 Glo-Buffer. After another 20 min of incubation the plate was read on the ViewLux (Perkin Elmer) at 60 sec exposure and 2x2 binning. This protocol was carried out with Promega-Glo reagents and further information can be found at http://www.promega.com/tbs/tb325/tb325.pdf. Data were normalized to the to AC100 inhibition (57uM sulphaphenazole). Keywords: P450, CYP2C9, Luciferase, MLSMR, MLSCN, NIH Roadmap, qHTS, NCGC
# Chain of Cytochrome P450 2C9 (Homo sapiens) (P11712 whole entry, looked up): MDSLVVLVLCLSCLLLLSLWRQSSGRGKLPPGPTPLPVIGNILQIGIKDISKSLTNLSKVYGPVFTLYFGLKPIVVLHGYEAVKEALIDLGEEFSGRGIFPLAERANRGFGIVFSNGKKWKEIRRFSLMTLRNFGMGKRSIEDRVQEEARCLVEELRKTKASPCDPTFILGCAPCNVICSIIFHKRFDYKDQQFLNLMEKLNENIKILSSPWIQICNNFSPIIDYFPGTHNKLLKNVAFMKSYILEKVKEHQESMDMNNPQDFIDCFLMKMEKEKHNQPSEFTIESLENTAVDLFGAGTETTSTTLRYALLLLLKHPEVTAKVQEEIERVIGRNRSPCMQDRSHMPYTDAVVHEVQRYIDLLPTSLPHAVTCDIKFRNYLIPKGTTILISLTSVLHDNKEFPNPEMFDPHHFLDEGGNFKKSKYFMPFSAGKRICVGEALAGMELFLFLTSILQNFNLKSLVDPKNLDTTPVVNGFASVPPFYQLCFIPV
Structure (SMILES),"activity change, negative = inhibition",Potency
NS(=O)(=O)c1ccc(C(=O)O)cc1,-3.12% [at 11.4 µM],
C[C@@H]1CCC[C@H](C)N1,19.6%,
Cc1cccc(Nc2ccccc2C(=O)O)c1C,,7.94 µM (active)
O=C(O)COC(=O)Cc1ccccc1Nc1c(Cl)cccc1Cl,,1.58 µM (active)

# Target: Cytochrome P450 3A4 (Homo sapiens) (UniProt P08684)
# Test: qHTS Assay for Inhibitors and Substrates of Cytochrome P450 3A4 (AID 884); also: % is scaled to controls: 0 for no effect and ±100 for the full control effect; nearly all actives have a fitted effect of over 50% in size
# Details: recombinant CYP3A4, Luciferin-PPXE luminescence; series mostly up to 57.1 µM; activity change, negative = inhibition: at the top concentration
# Summary of the method: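 20 nM human CYP3A4 with 25 uM Luciferin-PPXE (at KM) in 200 mM KPO4, preincubated 10 min with compound; NADPH regeneration started a 60 min RT reaction. Luciferin detected by luminescence, normalized to 57 uM ketoconazole as full inhibition.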
# Chain of Cytochrome P450 3A4 (Homo sapiens) (P08684 whole entry, looked up): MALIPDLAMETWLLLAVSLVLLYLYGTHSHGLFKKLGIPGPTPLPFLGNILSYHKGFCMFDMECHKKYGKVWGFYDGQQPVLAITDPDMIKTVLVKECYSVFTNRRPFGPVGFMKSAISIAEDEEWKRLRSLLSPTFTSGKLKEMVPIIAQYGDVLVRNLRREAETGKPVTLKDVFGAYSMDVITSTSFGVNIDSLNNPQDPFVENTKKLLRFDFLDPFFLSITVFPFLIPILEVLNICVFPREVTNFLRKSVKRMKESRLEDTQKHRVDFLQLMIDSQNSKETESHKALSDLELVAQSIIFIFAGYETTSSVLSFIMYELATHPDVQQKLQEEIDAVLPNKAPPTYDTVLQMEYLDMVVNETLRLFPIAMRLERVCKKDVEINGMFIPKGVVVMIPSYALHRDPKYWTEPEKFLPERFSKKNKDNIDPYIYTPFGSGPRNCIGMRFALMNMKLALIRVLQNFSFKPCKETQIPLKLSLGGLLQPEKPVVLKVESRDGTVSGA
Structure (SMILES),"activity change, negative = inhibition",outcome
Cn1c([N+](=O)[O-])cnc1COC(N)=O,8.85%,
NC(=O)c1ccc([N+](=O)[O-])cc1Cl,-6.98%,
NS(=O)(=O)c1cc(C2(O)NC(=O)c3ccccc32)ccc1Cl (stereo not drawn),-2.66%,
CC1CCc2cc(F)cc3c(=O)c(C(=O)O)cn1c23 (stereo not drawn),-3.13%,
NC(N)=NS(=O)(=O)c1ccc(N)cc1,-8.07%,
CC(=O)NCc1c(I)c(NC(C)=O)c(I)c(C(=O)O)c1I,-5.53%,
NC(=O)NC1NC(=O)NC1=O (stereo not drawn),-0.977%,
C/C=C/C(=O)N(CC)c1ccccc1C,58.9%,
Cc1cccc(C(=O)O)c1O,0.674%,
Cc1c(NC(C)C)c(=O)n(-c2ccccc2)n1C,0.637%,
O=c1[nH]cnc2nc[nH]c12,-14.1%,
NS(=O)(=O)c1ccc(C(=O)O)cc1,-0.84% [at 11.4 µM],
O=C(O)c1cc(=O)c2ccccc2o1,-8.31%,
O=C(O)c1ccccc1OP(=O)(O)O,7.61%,
Cc1cccc(Nc2ccccc2C(=O)O)c1C,,inactive
Cn1c(=O)c2c(ncn2CCO)n(C)c1=O,-11.4%,
Cc1[nH]c(C)c(Cl)c(=O)c1Cl,-9.83%,
C[n+]1ccccc1/C=N/O,2.79%,
C[N+]1(C)CCCC(OC(=O)C(O)(c2ccccc2)c2ccccc2)C1 (stereo not drawn),-0.511%,
CCCCCC(C)N (stereo not drawn),-7.52%,
CCOC(N)=O,-9.97%,
Cc1cc(NC(=O)C2=C(O)c3ccccc3S(=O)(=O)N2C)no1,-14.2%,
O=C(Cn1ccnc1[N+](=O)[O-])NCCO,-8.08%,
CC(N)CCCC(C)(C)O (stereo not drawn),-13.7%,
O=C(O)c1ccccc1C(=O)Nc1ccc(S(=O)(=O)Nc2nccs2)cc1,-12.3%,
